Anthrax LF inh2 – inhibitors of Bacillus anthracis lethal factor protease | inhibition, % at 10 µM | 360,000 compounds, 0.12% hits | multiplex microsphere protease cleavage assay, LF
Target sequence (P15917 whole entry, looked up): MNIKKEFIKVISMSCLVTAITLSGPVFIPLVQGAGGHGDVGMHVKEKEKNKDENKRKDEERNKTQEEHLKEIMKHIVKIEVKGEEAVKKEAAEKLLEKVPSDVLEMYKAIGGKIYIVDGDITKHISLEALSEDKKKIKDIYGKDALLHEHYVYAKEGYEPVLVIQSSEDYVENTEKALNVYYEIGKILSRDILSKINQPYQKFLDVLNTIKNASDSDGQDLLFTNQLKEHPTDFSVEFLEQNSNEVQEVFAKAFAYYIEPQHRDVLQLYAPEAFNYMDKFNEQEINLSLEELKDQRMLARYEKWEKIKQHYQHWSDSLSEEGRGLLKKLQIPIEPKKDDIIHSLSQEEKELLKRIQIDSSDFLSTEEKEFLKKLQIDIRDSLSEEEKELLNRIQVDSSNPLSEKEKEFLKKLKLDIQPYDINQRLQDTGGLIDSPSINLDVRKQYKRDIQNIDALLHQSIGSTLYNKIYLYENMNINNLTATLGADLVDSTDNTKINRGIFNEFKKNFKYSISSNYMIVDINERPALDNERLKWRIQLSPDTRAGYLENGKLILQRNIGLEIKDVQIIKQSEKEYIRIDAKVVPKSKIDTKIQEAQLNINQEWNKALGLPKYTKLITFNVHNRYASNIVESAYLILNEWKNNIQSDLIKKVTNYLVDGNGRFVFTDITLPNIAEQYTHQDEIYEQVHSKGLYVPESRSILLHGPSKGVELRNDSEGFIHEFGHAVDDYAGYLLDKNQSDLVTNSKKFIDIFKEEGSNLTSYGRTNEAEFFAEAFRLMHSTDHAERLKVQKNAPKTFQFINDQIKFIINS
SSB-PriA inh – blocks PriA binding to SSB C-terminal tail; AlphaScreen SSBct-PriA binding, biotinylated peptide; inhibition, % at 33 µM; 430,000 compounds, 0.6% hits; in the data active = inhibition mostly above about 37%, no sharp cut-off; inactive = mostly below about 20%
Autofluor counter – compound fluorescence in toxin protease inhibitor counterscreen; compound autofluorescence counterscreen, microsphere flow cytometry; active compounds read high; fluorescence intensity (concentration not given with the values); 360,000 compounds, 3.1% hits; AID 624483; in the data active = fluorescence intensity above about 16000; inconclusive = no clear call, values can overlap the other calls
BoNT F protease – inhibitors of Botulinum neurotoxin F light chain protease; Multiplex microsphere protease cleavage assay, flow cytometry; inhibition, % at 10 µM; 360,000 compounds, 0.22% hits; in the data active = inhibition above about 35%, passing the limit was not always enough; inconclusive = no clear call, values can overlap the other calls
BoNT A protease – blocks Botulinum neurotoxin A light chain protease; multiplex microsphere protease substrate cleavage, flow cytometry; inhibition, % at 10 µM; 360,000 compounds, 0.17% hits; AID 588499
Hits are given with their value; i = inactive; ? = inconclusive; nt = no result given; ! = not active in a repeat. Sampled rows, rich in hits. Any-hit rate of the full collection: about 3.1%. Cut-off read from the data, not from the text of the source, unless noted: active = inhibition above about 30%; inconclusive = no clear call, values can overlap the other calls; inactive = below that.

SMILES	Anthrax LF inh2	SSB-PriA inh	Autofluor counter	BoNT F protease	BoNT A protease
COc1cc(Cl)c(C)cc1NC(=O)CSc1ccc(C)cc1	i	i	23633	i	i
CCOC(=O)CC(NC(=O)C(CC)c1ccccc1)c1ccccc1Cl (stereo unspecified)	i	i	i	i	i
Cc1ccccc1OCc1nc2ccccc2[nH]1	i	i	i	i	i
CO[C@@H](CNC(=O)CCc1cccc(Cl)c1)c1ccco1	nt	i	nt	nt	nt
O=C(NCCn1ccc(C(F)(F)F)n1)Nc1ccc(Cl)c(Cl)c1	nt	i	nt	nt	nt
CC(=O)Nc1ccc(S(=O)(=O)N2CCCN(S(=O)(=O)c3ccc(C)cc3)CC2)cc1	i	i	27039	i	i
Cc1cc(NC(=O)C(C)Sc2nnnn2-c2ccc(Cl)cc2)no1 (stereo unspecified)	nt	i	nt	nt	nt
Cc1ccc(Nc2ccc(S(=O)(=O)N3CCOCC3)cc2[N+](=O)[O-])c(C)c1	i	50.7	i	i	i
O=C(Nc1ccc(N2CCCCC2)c(Cl)c1)c1ccc(N2CCOCC2)c([N+](=O)[O-])c1	i	i	i	i	i
Cn1ccnc1SCc1ccc([N+](=O)[O-])cc1	i	i	19757	i	?
NC1=NC2(CCCCC2)N(c2ccc(F)cc2)C(N)=N1	i	i	i	i	i
O=C(Nc1ccc(Nc2ccc(-n3cccn3)nn2)cc1)c1ccco1	nt	89.0	nt	nt	nt
C=C(C)c1cccc(C(C)(C)NC(=O)NCc2ccc(OC)c(OC)c2)c1	i	i	23352	i	i
Cc1cc(C)c2nc(-c3ccccn3)cc(C(=O)Nc3ccc(S(=O)(=O)Nc4cc(C)on4)cc3)c2c1	i	i	16205	i	?
COc1ccccc1NC(=O)NCCn1ccnc1-c1ncccn1	nt	39	nt	nt	nt
c1ccc2c(c1)oc1c(N3CCOCC3)ncnc12	i	i	i	i	i
C=Cc1c(C)c2cc3[nH]c(cc4nc(cc5nc(cc1[nH]2)C(C)=C5CCC(=O)O)C(CCC(=O)O)=C4C)c(C)c3C=C	i	i	i	i	42.9!
Cc1ccc(-c2cc3c(=O)n(Cc4ccc(Cl)cc4)ccn3n2)cc1C	nt	i	nt	nt	nt
COC(=O)c1[nH]c2ccccc2c1NS(=O)(=O)c1ccc(F)c(C)c1	i	i	16616	i	i
Cc1ccc2cc(C(c3nnnn3CC3CCCO3)N3CCc4ccccc4C3)c(=O)[nH]c2c1 (stereo unspecified)	i	i	22554	i	i
CC(=O)N1CCc2[nH]c3ccccc3c2C1	i	i	17082	i	i
O=C(CSc1nnc(-c2ccccn2)n1Cc1ccco1)c1ccc(-c2ccccc2)cc1	?	49	?	i	?
Cn1cc(SCC(=O)Nc2ccc(OC(F)(F)F)cc2)c2ccccc21	nt	i	nt	nt	nt
COc1ccc(N=C2S/C(=C\c3ccc(N4CCOCC4)o3)C(=O)N2CCc2c[nH]c3ccccc23)cc1	i	nt	i	i	i
COc1cc(CN=C(C)c2c(O)n(C)c(=O)n(C)c2=O)cc(OC)c1	i	i	i	i	i
SMILES	Anthrax LF inh2	SSB-PriA inh	Autofluor counter	BoNT F protease	BoNT A protease
O=C(Nc1cccc(F)c1)c1cccc(S(=O)(=O)N2CCOCC2)c1	i	i	24090	i	i
O=C(Nc1nnc(C2CCCCC2)s1)c1ccccn1	nt	70	nt	nt	nt
O=C(CNC(=O)c1ccco1)NCC(=O)OCc1c(F)cccc1Cl	i	i	i	i	i
Cc1ccc(/C=C/S(=O)(=O)NCC(c2ccsc2)N2CCOCC2)cc1 (stereo unspecified)	nt	i	nt	nt	nt
Cc1csc(C)[n+]1CC(=O)c1ccccc1	i	i	i	48.5	i
Cn1cccc1-c1nc2ccccc2n1Cc1ccccc1	i	i	i	?	i
Cc1cc(=O)c2c(N)ccc(Cl)c2[nH]1	nt	i	nt	nt	nt
Cc1ccc(Cn2c(C(=O)NCCCN3CCOCC3)cc3sccc32)cc1	i	i	24158	i	i
CCOC(=O)c1oc2ccccc2c1NC(=O)c1ccc(S(=O)(=O)N(C)C)cc1	i	i	20341	i	i
CN(c1ccc(C(=O)NCCc2ccccc2)cc1)S(C)(=O)=O	i	i	20035	i	i
COCCNC(=O)Cc1ccc(NS(=O)(=O)c2ccc3c(c2)OCCO3)cc1	nt	i	nt	nt	nt
O=C(Nc1cccc(S(=O)(=O)N2CCOCC2)c1)c1cccc(S(=O)(=O)N2CCCC2)c1	i	i	i	i	i
CCOC(=O)C1CCCn2c1nc1sc3c(c1c2=O)CCCC3 (stereo unspecified)	i	i	23606	i	i
CSc1ccc(C(=S)N2CCN(CCO)CC2)cc1	i	i	i	i	i
O=C(Nc1ccc2c(c1)OCO2)c1ccc(N2CCCC2)c([N+](=O)[O-])c1	i	39.0	i	i	i
Cn1ccc2cc(C(=O)Nc3nc(-c4ccccn4)cs3)ccc21	nt	110.5	nt	nt	nt
O=C(O/N=C1/CCSc2ccccc21)c1ccc(F)cc1	i	nt	24780	i	?
COc1ccccc1-c1cc(C(=O)Nc2cccnc2)no1	i	i	22187	i	i
CCOc1cc(C(=O)OCC(=O)c2c(C)[nH]c3ccccc23)ccc1OCC(=O)N1CCOCC1	i	i	21648	i	?
CC(C)c1ccc(CNC(=O)c2sccc2S(=O)(=O)N2CCN(c3ccccc3)CC2)cc1	nt	i	nt	nt	nt
O=C(CCN1C(=O)/C(=C\c2ccccc2F)SC1=S)NC12CC3CC(CC(C3)C1)C2	nt	i	nt	nt	nt
CCc1nc(OCc2ccccc2)c2sc3nc4c(cc3c2n1)COC(C)(C)C4	i	i	21172	i	?
CNC(=O)CN(C)S(=O)(=O)c1ccc(F)cc1	i	i	23131	i	?
Clc1ccc(OCc2nn3c(C4CCCCC4)nnc3s2)c(Cl)c1	i	i	22251	i	i
C/C(CC(=O)Nc1cccc2c1CCCC2)=N\NC(=O)c1ccccc1N	i	nt	24027	i	?
SMILES	Anthrax LF inh2	SSB-PriA inh	Autofluor counter	BoNT F protease	BoNT A protease
CCOc1ccc(-c2nnn(CC(=O)NCCc3c[nH]c4ccccc34)n2)cc1	i	i	i	i	i
COCCCNC(=O)c1ccc2c(=O)n(C3CCCC3)c(=S)[nH]c2c1	i	i	18736	i	i
CC1Cc2cc(C(O)=C3C(=O)C(=O)N(Cc4cccnc4)C3c3ccccc3F)ccc2O1 (stereo unspecified)	nt	i	nt	nt	nt
COc1ccccc1C(=O)NCc1nnc(SCC(=O)N2CCCc3ccccc32)n1-c1cccc(C(F)(F)F)c1	nt	i	nt	nt	nt
O=C(COc1ccc(S(=O)(=O)N2CCOCC2)cc1)Nc1ccccc1C(F)(F)F	i	i	22134	i	i
Cc1cc(C)nc(NS(=O)(=O)c2ccc(NC(=O)COc3ccccc3F)cc2)n1	i	i	i	i	i
Cc1ccc2nc(NC(=O)CSc3ccc(-c4cccnc4)nn3)sc2c1	nt	i	nt	nt	nt
CC(=O)NC(Cc1ccccc1)C(=O)NC1CCN(C(=O)c2ccc([N+](=O)[O-])cc2)CC1 (stereo unspecified)	i	i	i	i	i
CO/N=C/c1cc([N+](=O)[O-])ccc1Sc1ccc(C)cc1	i	nt	21195	i	?
Cc1nn(-c2ccccc2)c(N2CCCC2)c1/C=N/O	i	nt	24403	i	i
O=C(c1cc2ccccc2oc1=O)N1CCN(C(=O)C2CCCO2)CC1 (stereo unspecified)	i	i	25648	i	i
Cc1c(Cl)cccc1NC(=S)N1CCN(Cc2ccccc2)CC1	i	i	23770	i	i
Cn1c(=NC(=O)Cc2ccccc2)sc2cc(F)cc(F)c21	nt	i	nt	nt	nt
CC(C)n1cnc(S(=O)(=O)Nc2ccc(-c3csc(Nc4cccnc4)n3)cc2)c1	nt	i	nt	nt	nt
CC(=NCCN1CCOCC1)c1c(O)n(-c2ccccc2C)c(=O)[nH]c1=O	i	i	23519	i	i
O=c1[nH]cc(NCc2ccco2)c(=O)[nH]1	nt	i	nt	nt	nt
COc1ccc(-c2nnn(CC(=O)N(Cc3ccco3)C(C(=O)NCC3CCCO3)c3ccco3)n2)cc1 (stereo unspecified)	i	i	i	i	i
